“And” between values parts separate entries of the source, which are not always exact repeats. Identical values can stand only once. Inconclusive results are not listed. A structure can be active in one record and inactive in another. The source made the active and inactive calls. Unless noted, calls come from the whole dose curve; as a rule, active = well fitted curve in the direction sought with a large enough effect in the repeat runs; inconclusive = weak or mixed curves; inactive = no such curve, though single readings can be large; an effect the other way counts as inactive or inconclusive.
Assays:
[1] = qHTS assay to identify small molecule antagonists of the glucocorticoid receptor (GR) signaling pathway - cell viability counter screen (AID 720693); note: nearly all actives have a fitted effect of over 55% in size
[2] = qHTS assay for identifying genotoxic compounds that show differential cytotoxicity against isogenic chicken DT40 cell lines with known DNA damage response pathways - wild type cell line (AID 743012); note: nearly all actives have a fitted effect of over 60% in size
Outline: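 Parental DNA repair-proficient DT40 cells, 300 per well, were pre-incubated ~0.5 h at 37 C/5% CO2, pin-dosed with compounds in DMSO, then incubated 40 h. Viability was read as CellTiter-Glo luminescence after 30 min at room temperature.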

[3] = qHTS assay for identifying genotoxic compounds that show differential cytotoxicity against isogenic chicken DT40 cell lines with known DNA damage response pathways - Rev3 mutant cell line (AID 743014); note: nearly all actives have a fitted effect of over 55% in size
[4] = qHTS assay for identifying genotoxic compounds that show differential cytotoxicity against isogenic chicken DT40 cell lines with known DNA damage response pathways - Rad54/Ku70 mutant cell line (AID 743015); note: nearly all actives have a fitted effect of over 60% in size
[5] = qHTS assay to identify small molecule antagonists of the androgen receptor (AR) signaling pathway - cell viability counter screen (AID 743033; note: nearly all actives have a fitted effect of over 45% in size)
[6] = target: Androgen receptor (Homo sapiens) (UniProt P10275); assay: qHTS assay to identify small molecule agonists of the androgen receptor (AR) signaling pathway using the MDA cell line (AID 743040; note: nearly all actives have a fitted effect of over 20% in size)
Sequence of Androgen receptor (Homo sapiens) (P10275 whole entry, looked up): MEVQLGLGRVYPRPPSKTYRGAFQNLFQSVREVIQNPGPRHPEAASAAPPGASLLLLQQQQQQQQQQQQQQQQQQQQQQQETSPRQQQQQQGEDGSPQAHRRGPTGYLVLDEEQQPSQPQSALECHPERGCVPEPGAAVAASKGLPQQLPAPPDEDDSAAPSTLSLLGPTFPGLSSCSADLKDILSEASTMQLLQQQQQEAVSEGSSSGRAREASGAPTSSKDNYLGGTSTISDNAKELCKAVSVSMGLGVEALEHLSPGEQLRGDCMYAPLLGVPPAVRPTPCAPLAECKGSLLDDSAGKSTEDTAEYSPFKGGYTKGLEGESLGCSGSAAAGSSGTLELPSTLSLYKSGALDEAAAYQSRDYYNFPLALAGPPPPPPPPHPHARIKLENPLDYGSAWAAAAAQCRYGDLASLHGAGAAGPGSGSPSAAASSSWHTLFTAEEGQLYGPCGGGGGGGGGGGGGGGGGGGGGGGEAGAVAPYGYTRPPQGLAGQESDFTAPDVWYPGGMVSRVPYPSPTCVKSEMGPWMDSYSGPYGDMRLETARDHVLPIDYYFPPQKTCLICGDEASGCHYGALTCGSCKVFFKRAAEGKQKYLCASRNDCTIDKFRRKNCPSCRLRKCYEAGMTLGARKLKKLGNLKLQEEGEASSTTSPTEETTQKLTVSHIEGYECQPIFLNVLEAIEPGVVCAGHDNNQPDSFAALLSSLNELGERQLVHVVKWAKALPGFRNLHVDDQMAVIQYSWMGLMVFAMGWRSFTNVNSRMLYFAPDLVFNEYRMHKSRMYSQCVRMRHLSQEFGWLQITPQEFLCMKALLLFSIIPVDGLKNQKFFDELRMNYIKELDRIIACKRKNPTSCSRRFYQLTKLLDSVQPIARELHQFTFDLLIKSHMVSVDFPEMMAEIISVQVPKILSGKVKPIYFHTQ
Outline: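 After a 5 h incubation at 37C and 0% CO2, MDA-kb2 reporter cells were dosed with compounds in DMSO and kept 16 h under the same conditions. Luciferase activity was then read as luminescence with ONE-Glo.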

[7] = qHTS assay to identify small molecule antagonists of the androgen receptor (AR) signaling pathway using the MDA cell line - cell viability counter screen (AID 743041; note: nearly all actives have a fitted effect of over 45% in size)
Outline: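 R1881-driven MDA-kb2 AR-luc cells, 3,000/well, were dosed with library compounds for 16 h; cell health came from CellTiter-Fluor fluorescence in the reporter wells.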

[8] = target: Androgen receptor (Homo sapiens) (UniProt P10275); assay: qHTS assay to identify small molecule antagonists of the androgen receptor (AR) signaling pathway using the MDA cell line (AID 743042; note: nearly all actives have a fitted effect of over 55% in size)
Outline: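 Antagonist mode: compounds plus R1881 agonist added to MDA-kb2 AR-luc cells, incubated 16 h at 37C. Luciferase reporter luminescence quantified, with multiplexed CellTiter-Fluor readout for cell viability.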

[9] = qHTS assay to identify small molecule antagonists of the thyroid receptor (TR) signaling pathway - cell viability counter screen (AID 743064); note: nearly all actives have a fitted effect of over 50% in size
Outline: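 In-well cytotoxicity read by CellTiter-Fluor (30 min, 37 C) following 23.5 h exposure of GH3 cells bearing a TRE-luciferase sensor. Compounds were added alongside 1 nM (final) T3 to drive TR transactivation.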

[10] = target: Androgen receptor (Homo sapiens) (UniProt P10275); assay: qHTS assay to identify small molecule agonists of the androgen receptor (AR) signaling pathway (AID 743036; active = well fitted activation curve with a large enough effect in the signal ratio in the repeat runs, with a control signal flat, not every such curve was filed as active; the % refers to the signal ratio)
Outline: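 Activation was read as beta-lactamase FRET signal from LiveBLAzer B/G substrate, added for 2 h at room temperature. Before that, GeneBLAzer AR-UAS-bla GripTite (HEK293) cells had 16 h compound exposure at 37C.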
Potency is the fitted concentration of half-maximal effect.

Row | Compound | Potency [1] | Potency [2] | Potency [3] | Potency [4] | Potency [5] | Potency [6] | Potency [7] | Potency [8] | Potency [9] | Potency [10]
1 | C=CC(=O)OCC(COC(=O)C=C)(COC(=O)C=C)COC(=O)C=C | 8.71 µM (active) | 0.77 µM (active) | 0.969 µM (active) | 0.686 µM (active) | 6.92 µM (active) | inactive | 7.7 µM (active) | 1.93 µM (active) | 2.73 µM (active) | 
2 | CCCCCCCCCCCCCC[P+](CCCCCC)(CCCCCC)CCCCCC (tested in a mixture with another compound) | 2.75 µM (active) | 3.44 µM (active) | 3.86 µM (active) | 3.06 µM (active) | 1.95 µM (active) |  | 4.33 µM (active) |  | 2.43 µM (active) | 
3 | C[C@@H]1CC[C@@]2(OC1)O[C@H]1[C@@H](O)[C@H]3[C@@H]4CC[C@H]5C[C@@H](O[C@@H]6O[C@H](CO)[C@H](O[C@@H]7O[C@H](CO)[C@@H](O)[C@H](O[C@@H]8OC[C@@H](O)[C@H](O)[C@H]8O)[C@H]7O[C@@H]7O[C@H](CO)[C@@H](O)[C@H](O[C@@H]8O[C@H](CO)[C@@H](O)[C@H](O)[C@H]8O)[C@H]7O)[C@H](O)[C@H]6O)[C@H](O)C[C@]5(C)[C@H]4CC[C@]3(C)[C@H]1[C@@H]2C | 16.4 µM (active) | 16.3 µM (active) | 4.09 µM (active) | 2.05 µM (active) | 2.32 µM (active) | inactive | 25.8 µM (active) | 8.17 µM (active) | 2.05 µM (active) | 
4 | BrC(Br)Br | inactive | inactive | inactive | inactive | inactive |  | inactive |  | inactive | 
5 | CC(C)OC(=S)S | inactive | 24.3 µM (active) | 27.3 µM (active) | 24.3 µM (active) | 17.4 µM (active) |  | inactive |  | inactive | 
6 | N#CCCSCCC#N | inactive | inactive | inactive | inactive | inactive | inactive | inactive | inactive | inactive | 
7 | CC(=O)C(Cl)(Cl)Cl | inactive | 13.2 µM (active) | 16.6 µM (active) | 16.6 µM (active) | 10.6 µM (active) | inactive | 26.4 µM (active) | 13.2 µM (active) | 5.9 µM (active) | 
8 | O=c1[nH]c2ccccc2n1C1CCN(CCCC(c2ccc(F)cc2)c2ccc(F)cc2)CC1 | 5.49 µM (active) | 5.31 µM (active) and 6.11 µM (active) | 10.6 µM (active) and 21.7 µM (active) | 8.41 µM (active) and 9.69 µM (active) | inactive and 17.4 µM (active) |  | inactive |  |  | 
9 | Cc1cc(N=Nc2ccccc2C)ccc1N | 49 µM (active) | 27.3 µM (active) | 54.5 µM (active) and 48.6 µM (active) | 27.3 µM (active) and 19.3 µM (active) | inactive | inactive |  | inactive | 24.3 µM (active) | 
10 | C[C@H]1O[C@@H](O[C@H]2[C@@H](O)C[C@H](O[C@H]3[C@@H](O)C[C@H](O[C@H]4CC[C@@]5(C)[C@H](CC[C@@H]6[C@@H]5CC[C@]5(C)[C@@H](C7=CC(=O)OC7)CC[C@]65O)C4)O[C@@H]3C)O[C@@H]2C)C[C@H](O)[C@@H]1O | 477 nM (active) and 98.3 nM (active) | 422 nM (active) and 388 nM (active) | 473 nM (active) and 218 nM (active) | 473 nM (active) and 308 nM (active) | 95.2 nM (active) and 22 nM (active) |  | inactive | inactive | inactive | 
11 | CC1(C)C(/C=C(\Cl)C(F)(F)F)C1C(=O)OC(C#N)c1cccc(Oc2ccccc2)c1 (centres undefined) | inactive | inactive | inactive | inactive | inactive |  | inactive |  | inactive | 
12 | Clc1ccc(C(c2ccc(Cl)cc2)C(Cl)(Cl)Cl)cc1 | inactive | 18.8 µM (active) and 24.3 µM (active) | 10.6 µM (active) and 7.75 µM (active) and 6.86 µM (active) | 23.7 µM (active) and 19.3 µM (active) | inactive |  | inactive |  | 18.8 µM (active) and 30.9 µM (active) and 30.6 µM (active) | 
13 | CC(C)(C)OO | inactive | inactive | inactive | inactive | inactive | inactive | inactive | inactive | inactive | inactive
14 | O=C(O)c1cc[c]([Hg][Cl])cc1 | inactive | inactive | 1.93 µM (active) | 1.54 µM (active) | 54.9 µM (active) |  | inactive |  | 17.2 µM (active) | 
15 | CC(=O)[O-].[Tl+] | inactive | 2.75 µM (active) | 1.73 µM (active) | 1.73 µM (active) |  |  |  |  |  | 
16 | COC(=O)N(C(=O)N1CO[C@@]2(C(=O)OC)Cc3cc(Cl)ccc3C2=N1)c1ccc(OC(F)(F)F)cc1 | inactive | 6.63 µM (active) | 14.8 µM (active) | 9.36 µM (active) | inactive | inactive | inactive | 23.5 µM (active) | inactive | 
17 | Clc1ccc(CSC(Cn2ccnc2)c2ccc(Cl)cc2Cl)cc1 (centres undefined) | inactive | 10.1 µM (active) | 11.4 µM (active) | 12.7 µM (active) |  |  |  |  |  | 
18 | N#C/C=C/C#N | inactive | inactive | inactive | inactive | inactive |  | inactive |  | 64 µM (active) | 

Row | Compound | Potency [1] | Potency [2] | Potency [3] | Potency [4] | Potency [5] | Potency [6] | Potency [7] | Potency [8] | Potency [9] | Potency [10]
19 | FC(Cl)(Cl)Cl | inactive | inactive | inactive | inactive | inactive | 1.36 µM (active) | inactive | inactive | inactive | 12.3 µM (active)
20 | COc1ccc(/C(=C/C(=O)N2CCOCC2)c2ccc(Cl)cc2)cc1OC | inactive | 24.3 µM (active) | 30.6 µM (active) | 30.6 µM (active) | inactive | inactive | inactive | 30.6 µM (active) | inactive | inactive
21 | COc1cccc(C(=O)CCN[C@@H](C)[C@H](O)c2ccccc2)c1 | inactive | 6.68 µM (active) | 16.8 µM (active) | 13.3 µM (active) | inactive | inactive |  |  | 13.3 µM (active) | inactive
22 | CCCCCCCCCCCCCCCC[N+](C)(C)C | 23.9 µM (active) and 26.6 µM (active) and 34.7 µM (active) | 473 nM (active) and 934 nM (active) and 969 nM (active) | 596 nM (active) and 417 nM (active) and 770 nM (active) | 841 nM (active) and 1.05 µM (active) and 969 nM (active) | 21.1 µM (active) and 27.5 µM (active) |  | 61.1 µM (active) |  | 9.44 µM (active) and 20.9 µM (active) and 13.7 µM (active) | 
23 | Clc1ccc(-c2ccc(Cl)c(Cl)c2Cl)c(Cl)c1Cl | inactive | inactive | inactive | inactive | inactive |  | inactive |  | inactive | 
24 | O=[N+]([O-])c1cc([N+](=O)[O-])c2ccccc2c1 | inactive | 6.11 µM (active) | 13.7 µM (active) | 7.52 µM (active) | inactive | inactive |  |  |  | 
25 | CC1CCC(C(C)C)C(OC(=O)c2ccccc2N)C1 (centres undefined) | inactive | 23.7 µM (active) and inactive | inactive | 26.6 µM (active) | inactive |  | inactive |  |  | 
26 | CC(=O)[O-].CC(=O)[O-].[Hg+2] | 6.16 µM (active) | 1.54 µM (active) | 1.54 µM (active) | 1.09 µM (active) | 11 µM (active) |  | 27.3 µM (active) |  | 1.37 µM (active) | 
27 | CCCCCCCCCCCCCCCCCCn1cc[n+](C)c1 | 24.4 µM (active) | 1.21 µM (active) | 0.963 µM (active) | 2.16 µM (active) | 13.7 µM (active) | inactive |  | 7.65 µM (active) | 12.1 µM (active) | 
28 | CCCCCCCCCCCCCN1CC(C)OC(C)C1 (centres undefined) | inactive | 54.5 µM (active) | 27.3 µM (active) | 30.6 µM (active) | inactive |  | inactive |  | inactive | 
29 | S=C(SSC(=S)N1CCCCC1)N1CCCCC1 | inactive | 0.531 µM (active) | 0.531 µM (active) | 0.596 µM (active) | 6.01 µM (active) |  | 1.06 µM (active) |  | 0.211 µM (active) | 
30 | Cc1cc(C(C)(C)c2cc(C)c(O)c(C)c2)cc(C)c1O | 42.2 µM (active) | 52.7 µM (active) | 26.4 µM (active) | 26.4 µM (active) | 26.6 µM (active) | inactive |  | 29.6 µM (active) | 23.5 µM (active) | 
31 | O=C(NC(=O)c1c(F)cccc1F)Nc1cc(Cl)c(OC(F)(F)C(F)F)c(Cl)c1 | inactive | inactive | inactive | 21.7 µM (active) | inactive | inactive | inactive | inactive | inactive | 
32 | CC(C)CC(C)N (centres undefined) | inactive | inactive | inactive | inactive | inactive |  | inactive |  | inactive | 
33 | O=C1c2ccccc2C(=O)C1C(=O)C(c1ccccc1)c1ccc(Cl)cc1 (centres undefined) | 19.5 µM (active) | 27.3 µM (active) | 27.3 µM (active) | 21.7 µM (active) | 13.8 µM (active) | inactive |  | 15.4 µM (active) | 27.3 µM (active) | inactive
34 | ClC(Cl)=C(c1ccc(Cl)cc1)c1ccc(Cl)cc1 | inactive | inactive | inactive | inactive | inactive |  | inactive |  | 62.6 µM (active) and 30.6 µM (active) | 
35 | CCC[CH2][Sn]([CH2]CCC)([CH2]CCC)[O]C(=O)c1ccccc1 | 1.55 µM (active) | 0.243 µM (active) | 0.154 µM (active) | 0.193 µM (active) | 0.692 µM (active) |  | 1.93 µM (active) |  | 1.22 µM (active) | 
36 | CC[C@H]1C[C@@H]2C[C@H]3c4[nH]c5ccc(OC)cc5c4CCN(C2)[C@@H]13 | inactive | 23.9 µM (active) | 47.7 µM (active) | 53.5 µM (active) | inactive | inactive | inactive | inactive | 60.1 µM (active) | inactive

Reference: PubChem BioAssay (Tox21)
